Dicer inh – blocks human Dicer maturation of pre-miR-21 | hit rate 6% among 47,000 | cat-ELCCA pre-miR-21 Dicer processing, chemiluminescence; hits give high values | z-score at 25 µM | Q9UPY3 | AID 1347074; in the data active = z-score above about 3, passing the limit was not always enough;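 note: plate controls were vehicle for no effect and no enzyme for full effect; higher signal means more uncleaved substrate so more Dicer inhibition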
Numbers without * were called inactive. This excerpt belongs to a sample that is enriched for hits.

SMILES	Dicer inh
O=C(CCc1ccc(O)cc1)NNC(=S)Nc1ccc(F)cc1	0.28
O=S(=O)(CS(=O)(=O)Nc1nc2ccc(Cl)cc2s1)Nc1nc2ccc(Cl)cc2s1	0.06
COc1ccc2nc(C3C(=O)c4ccccc4C3=O)ccc2c1	0.25
Cc1nc2ccc([N+](=O)[O-])cc2nc1C	-0.66
O=C(NCc1ccccc1)N1CC2C=CC1C2 (stereo not drawn)	6.2*
FC(F)(F)c1cc(SCc2ncc(C(F)(F)F)cc2Cl)cc(C(F)(F)F)c1	0.8
c1ccc2c(c1)CCCc1cc(NCCN3CCOCC3)nnc1-2	0.37
CCCNC(=O)Cn1cnc2c1c(=O)n(C)c(=O)n2C	-0.92
CCCCc1c(C)nc(N)[nH]c1=O	-0.14
O=C(O)c1cc(NCc2ccc3c(c2)OCO3)ccc1N1CCOCC1	2.8
CC1(C)CC(=O)C2=C(C1)OC1=C(C2)C(=O)CC(C)(C)C1	0.85
CCn1c(NCc2ccncc2)nc2ccccc21	2
Cc1ccc(Sc2ncccc2C(=O)NCC(=O)O)cc1	-0.82
Nc1nc(Nc2ccc(Cl)cc2)n[nH]1	5.4*
O=C1OC(c2ccccc2)=N/C1=C\c1ccc(/C=C2\N=C(c3ccccc3)OC2=O)cc1	-0.88
O=C(Nc1ccc(S(=O)(=O)Nc2nccs2)cc1)c1cc2ccccc2c(=O)o1	1.1
Nc1nc(Nc2ccc(F)cc2)sc1C(=O)c1ccccc1	4.2*
COc1ccc(-c2cc3ncc4c(n3n2)-c2cc(Cl)ccc2OC4)cc1	-2.9
C=CCN1C(=O)C2(/C(=C(/O)c3ccc(OCC)cc3)C(=O)C(=O)N2CCOC)c2ccccc21 (stereo not drawn)	2.4
CSc1nc(NC(=O)NS(=O)(=O)c2ccccc2Cl)nc(-c2ccncc2)n1	-0.13
Cc1[nH]n(-c2nc3ccccc3[nH]2)c(=O)c1C1OC(=O)c2ccccc21 (stereo not drawn)	3.8*
NC(=O)c1c(NC(=O)c2ccc(Cl)cc2)sc2c1CCCC2	-1.1
O=C(O)c1cnn2c1NC(c1ccccc1)CC2C(F)(F)F (stereo not drawn)	3.1*
CCOc1ccc(S(=O)(=O)n2c(C)nc3ccccc32)cc1	1.9
O=C(NCc1ccccc1)C1CCC(C(=O)NCc2ccccc2)N1 (stereo not drawn)	-0.39
SMILES	Dicer inh
CCc1ccc(-c2ncnn2-c2ccc(Cl)cc2)cc1	3.2*
CCOc1ccc(CSc2n[nH]c(C)n2)cc1	-0.26
O=C1Cc2ccccc2C(c2ccccc2)N1 (stereo not drawn)	0.47
COC(=O)c1ccccc1C(=O)c1ccc(Cl)cc1	1.1
Brc1ccc(C2Nc3cccc4cccc(c34)N2)cc1	5*
CC1(C)CC(=O)c2ccc(OCC(=O)O)cc2O1	-0.65
CCc1nnc(NC(=O)c2cc(Br)ccc2Cl)s1	0.34
COc1cc(C2C(C(=O)OC(C)C)C(=O)CC(C)(O)C2C(=O)OC(C)C)ccc1O (stereo not drawn)	0.12
O=C(Nc1csc2ccccc12)N1CCSCC1	-0.3
COc1cc(C(=O)O)ccc1NC(=O)c1nccnc1C(=O)O	-1.2
CCCn1c(Nc2nc3ccccc3n2C)nc2ccccc21	4.9*
CCOC(=O)c1c(C)n(C)c2ccc(OCC(O)CNC3CCCCC3)cc12 (stereo not drawn)	1.2
O=C(Nc1ccc(Cl)cc1)N1CCCc2ccccc21	4.3*
COc1cc(C2c3c(oc4ccccc4c3=O)C(=O)N2Cc2ccc(F)cc2)ccc1O (stereo not drawn)	1.1
O=C(c1ccc(Cl)cc1)n1c(=O)oc2ccccc21	1.3
CCOc1cc(C2c3c(oc4ccc(C)cc4c3=O)C(=O)N2Cc2ccc(F)cc2)ccc1O (stereo not drawn)	-0.13
CCOC(=O)c1c(NC(=O)COc2ccccc2)sc2c1CC(C)(C)OC2	1
CC1=CC(C)(C)Nc2ccc(OC(=O)c3ccccc3Br)cc21	4*
COc1ccc(C2Nc3ccccc3NC3=C2C(=O)CC(c2cccs2)C3)cc1Br (stereo not drawn)	-0.98
Clc1ccc(OCc2nc3c4c5c(sc4ncn3n2)CCCC5)cc1	1.2
CCN(CC)c1ccc(CNc2nc3ccccc3n2C(C)C)cc1	0.35
COc1ccc(Cc2nc3c4cnn(-c5ccccc5)c4ncn3n2)cc1	-0.94
Cn1c(N)c(C(C[N+](=O)[O-])c2ccc(Cl)cc2Cl)c(=O)n(C)c1=O (stereo not drawn)	3.4*
O=C(Nc1cccc2cccnc12)c1cccs1	-1.1
O=C(O)CCSc1nnc2sc3ccccc3n12	0.75
SMILES	Dicer inh
O=C(Nc1ccc(O)c(-c2nc3ccccc3o2)c1)c1ccc([N+](=O)[O-])o1	2.5
CCOC(=O)c1sc(N2C(=O)c3oc4ccc(F)cc4c(=O)c3C2c2ccccc2F)nc1C (stereo not drawn)	0.95
CCc1cccc(CC)c1N1C(N)=NC(N)=NC1(C)C	2.8
CCCCOc1ccc(C2c3c(oc4ccccc4c3=O)C(=O)N2c2nncs2)cc1OC (stereo not drawn)	-0.64
O=C(CS(=O)(=O)c1ccc(C(F)(F)F)cn1)NNC(=O)Nc1ccccc1	0.12
c1ccc(Nc2ncnc3sc4c(c23)CCCC4)cc1	0.62
Fc1ccc(Cn2nnc3ccccc32)cc1	2.6
NC(N)=NC(N)=Nc1ccc(F)cc1F	-0.23
CC(C)S(=O)(=O)c1csc(NC(=O)Nc2cc(Cl)ccc2Cl)c1Cl	5.3*
Cc1ccccc1C1Nc2ccccc2NC2=C1C(=O)CC(c1ccccc1)C2 (stereo not drawn)	0.97
COc1ccc(C(=O)c2sc3nc(-c4ccc(OC)cc4)ccc3c2N)cc1	0.01
CCOC(=O)c1cc(C(C)(C)C)n(CCCNC(=O)OC(C)(C)C)c1C	-1.4
CCc1cc2c(=O)c(-c3nc4ccccc4[nH]3)coc2cc1O	2.5
OCCSc1nc2ccccc2n1CCOc1ccccc1	3.9*
O=C(CSc1nc2ccccc2s1)N1CCc2c([nH]c3ccccc23)C1C(F)(F)F (stereo not drawn)	-1.8
C=CCN1C(=O)C(O)(CC(=O)c2ccc3c(c2)OCO3)c2ccccc21 (stereo not drawn)	4.3*
O=C(CSc1ccc(OC(F)(F)F)cc1)NCc1ccc2c(c1)OCO2	-0.48
CCOC(=O)Cc1nc2ccccc2[nH]1	2.8
CSc1scc2c1C(=O)/C(=C/N(C)C)CC2	-0.28

Screening results from PubChem BioAssay.
